Sampled rows, rich in hits. Any-hit rate of the full collection: about 21%.
NS1 function inh: inhibitors of influenza NS1 protein function; Potency, µM (titrated, usually from 46.1 µM); 270,000 compounds, 0.4% hits; AID 2326; calls by dose curve; also: actives are rising curves; nearly all actives have a fitted effect of over 50% in size
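Compounds were scored for reversing the slow growth caused by influenza A NS1 in S. cerevisiae, measured by optical density at 600 nm. Assay medium contained 2% galactose at pH 6.0; NS1-free yeast of the same strain were the positive control.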
FBPA Giardia inh: inhibitors of Giardia lamblia fructose-1,6-bisphosphate aldolase. A8B2U2. purified Giardia FBPA. Potency, µM (series often up to 59.6 µM), hits mostly inhibitors. 290,000 compounds, 0.71% hits. AID 2451; also: nearly all actives have a fitted effect of over 55% in size
Target sequence (A8B2U2 whole entry, looked up): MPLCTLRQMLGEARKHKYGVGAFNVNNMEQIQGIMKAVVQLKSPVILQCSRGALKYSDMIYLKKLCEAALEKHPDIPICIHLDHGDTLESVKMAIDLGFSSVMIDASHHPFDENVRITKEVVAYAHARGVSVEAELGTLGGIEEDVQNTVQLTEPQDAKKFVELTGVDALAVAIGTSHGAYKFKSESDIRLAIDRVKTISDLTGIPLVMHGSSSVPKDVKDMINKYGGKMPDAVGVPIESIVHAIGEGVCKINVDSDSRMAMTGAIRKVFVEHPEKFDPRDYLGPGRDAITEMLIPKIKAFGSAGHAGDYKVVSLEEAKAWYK
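Giardia FBPA (40 nM reagent) was preincubated 10 min at RT with compound (up to 57.5 uM final), then substrate plus GAPDH/TPI/NAD/arsenate coupling system with diaphorase/resazurin was added; resorufin fluorescence (525/598 nm) was read after 20 min.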
Pf growth 96h: P. falciparum growth inhibition at 96 hours. P. falciparum luciferase reporter growth, 96 h. Potency, µM (doses to about 28.7 µM), actives largely listed as inhibitors. 320,000 compounds, 6.9% hits. AID 504834
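Erythrocytes infected with luciferase-expressing P. falciparum were dispensed at 2% hematocrit and 0.05% parasitemia (final), then incubated with compounds 96 hours at 37 C in 5% CO2. Luminescence after detection reagent addition reported growth.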
CHX counter: counter-screen for Shiga toxin inhibitors: cycloheximide protein synthesis inhibition | cell reporter, cycloheximide protein synthesis inhibition counterscreen | max response, % | 300,000 compounds, 12% hits | AID 2314; in the data active = max response mostly above about 13%, no sharp cut-off; inactive = mostly below about 14%; also: read at 38.3 µM for the half of the compounds with a filed dose
Pf growth 48h: P. falciparum growth inhibition at 48 hours (one generation). P. falciparum luciferase growth in erythrocytes, 48 h. 310,000 compounds, 5.9% hits. AID 504832. Potency, µM (series often up to 28.7 µM), hits mostly inhibitors
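Read-out is firefly luciferase luminescence from an integrated reporter in P. falciparum, so falling signal marks reduced parasite growth. Infected erythrocytes were at 2% hematocrit and 0.1% parasitemia (final) in Albumax-supplemented RPMI 1640.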
Shiga toxin inh: Shiga toxin inhibition; Vero cells, Shiga toxin protein synthesis inhibition reporter; inhibition, % at 38.7 µM; 290,000 compounds, 9.2% hits; in the data active = inhibition mostly above about 28%, no sharp cut-off; inactive = mostly below about 43%
Each line names hits and unclear results; the compound was inactive in the other large screens. Unless noted, calls follow the shape of the dose curve; as a rule, active = well fitted curve in the direction sought with a large enough effect; inconclusive = small, poorly fitted or top-dose-only effect, or another doubt; inactive = no such curve, though single readings can be large; an effect the other way counts as inactive or inconclusive.

COc1ccc(C2/C=C\CN(CC(C)C)CC(=O)N2Cc2cccc(F)c2)cc1 (stereo not drawn)	none (no result: NS1 function inh, Pf growth 96h, Pf growth 48h)
Oc1ccc(N=Nc2n[nH]c(-c3ccccc3)n2)cc1	Pf growth 96h inconclusive, CHX counter 32, Shiga toxin inh 89
COc1ccccc1C(=O)Nc1ccc2c(c1)C(=O)NC2=O	Pf growth 96h inconclusive, CHX counter 28, Shiga toxin inh 22
COc1cccc2c3c(c(C)nc12)CC(CO)O3 (stereo not drawn)	none (no result: NS1 function inh, Pf growth 96h, CHX counter, Pf growth 48h, Shiga toxin inh)
CCN1C(=O)S/C(=C\c2ccc(N3CCOCC3)cc2C)C1=O	CHX counter 27.2, Shiga toxin inh 133.3
COC1=C/C(=C/c2c(N)n3c(nc2=O)sc2cc(S(C)(=O)=O)ccc23)C=CC1=O	Pf growth 96h inconclusive, Pf growth 48h inconclusive
COc1ccccc1N(CC(O)Cn1c2ccccc2c2ccccc21)S(=O)(=O)c1ccccc1 (stereo not drawn)	NS1 function inh inconclusive, Pf growth 96h 10µM, Pf growth 48h 12µM
CN1C(=O)SC(Nc2cccc3ccccc23)C1=O (stereo not drawn)	none
CN(C)/C=N/c1nc(-c2ccc3ccccc3c2)cs1	CHX counter 47, Shiga toxin inh 61
Cc1ccc(C(=O)N2CCN(c3ccc(N4CCOCC4)nn3)CC2)cc1C	Pf growth 96h 5.2µM (no result: NS1 function inh, FBPA Giardia inh, CHX counter, Shiga toxin inh)
CCn1cc(CNCc2ccc(OCC(O)CN(C)Cc3ccccc3)cc2)cn1 (stereo not drawn)	Pf growth 96h inconclusive, Pf growth 48h inconclusive
Cc1cccc(N(CC(=O)NCCSCc2ccco2)S(=O)(=O)c2ccccc2)c1	Pf growth 96h inconclusive, Pf growth 48h inconclusive
O=C(CSc1cccc[n+]1[O-])c1cccs1	Pf growth 96h inconclusive (no result: NS1 function inh)
C=CCc1cccc(/C=N/NC(=O)c2ccccc2Br)c1O	FBPA Giardia inh inconclusive, Pf growth 96h inconclusive, Pf growth 48h inconclusive, Shiga toxin inh 50 (no result: NS1 function inh)
CC1CCCCC1Nc1ncnc2sccc12 (stereo not drawn)	none
CCC(C)(C)NC(=O)C(C(C)C)N(CC1CCCO1)C(=O)CNS(=O)(=O)c1ccccc1 (stereo not drawn)	Pf growth 48h inconclusive (no result: FBPA Giardia inh)
Nc1nnc(SCc2nnc(-c3ccccc3)o2)s1	Pf growth 96h inconclusive
O=C(N/N=C/C(Br)=C/c1ccccc1)NC1CCCCC1	Pf growth 96h inconclusive, CHX counter 49.8, Pf growth 48h inconclusive, Shiga toxin inh 96.6
Cn1ccs/c1=N\S(=O)(=O)c1ccc(F)cc1	none (no result: Pf growth 96h)
CCCn1c(-c2cccs2)nc2nc3ccccc3nc21	Pf growth 96h inconclusive
COc1ccc2c(c1)CCc1c(C(=O)NCC(C)C)noc1-2	Pf growth 96h inconclusive, CHX counter 39, Shiga toxin inh 178 (no result: NS1 function inh)
Cc1ccc(S(=O)(=O)NC(=O)NC(C)Cc2ccccc2)cc1 (stereo not drawn)	CHX counter 20
O=C(CCc1nnc(CCCCc2ccccc2)o1)NCCc1cccnc1	Pf growth 96h inconclusive
COc1ccc(NC(=O)CC2C(=O)N(C)C(=S)N2Cc2ccco2)cc1 (stereo not drawn)	none
C/C(=N\NC(=O)C1CC1)c1ccc2c(c1)OCCO2	CHX counter 28
COc1cccc(NC(=O)CCCCCN2C(=O)[C@@H]3Cc4ccccc4CN3C2=O)c1	Pf growth 96h 11.7µM, Pf growth 48h inconclusive (no result: FBPA Giardia inh)
CCC(C)(C)NC(=O)C(c1ccc(C)cc1)N(CC1CCCO1)C(=O)CCC(=O)Nc1ccccn1 (stereo not drawn)	Pf growth 96h 12µM, Pf growth 48h inconclusive
O=C(Nc1cccc(O)c1)c1c(O)c2ccccc2[nH]c1=O	NS1 function inh inconclusive, CHX counter 48, Shiga toxin inh 38
COc1ccc(N=Nc2c(C)[nH][nH]c2=O)cc1	FBPA Giardia inh inconclusive, Pf growth 96h inconclusive, CHX counter 35, Shiga toxin inh 103 (no result: NS1 function inh)
COC(=O)c1sccc1NC(=O)c1c(Cl)cnn1C	Pf growth 96h inconclusive (no result: FBPA Giardia inh)
Cc1cc2nc3n(c2cc1C)CC1CC(C(=O)NCc2cccc(C(F)(F)F)c2)N(C)C31 (stereo not drawn)	Pf growth 96h inconclusive, Pf growth 48h inconclusive
CCCCn1nc2cc(C(=O)NCC34CC5CC(CC(C5)C3)C4)ccc2c1OC	Pf growth 96h 15µM, Pf growth 48h inconclusive
CCOC(=O)c1ccc(NC(=S)Nc2ccc3[nH]c(=O)[nH]c3c2)cc1	none
Cc1cc(C)c(C#N)c(Sc2ccccc2N)n1	Pf growth 96h inconclusive, CHX counter 32, Pf growth 48h inconclusive, Shiga toxin inh 72 (no result: NS1 function inh)
C=CCN(C(=O)c1cccc(S(=O)(=O)N2CCN(C)CC2)c1)c1nc(-c2ccccc2)cs1	Pf growth 96h inconclusive (no result: Pf growth 48h)
